DT40 TDP1 CPT: qHTS for Inhibitors of human tyrosyl-DNA phosphodiesterase 1 (TDP1): qHTS in cells in presence of CPT; chicken DT40 Tdp1-/-;hTDP1 cells + 20 nM CPT, ATP luminescence, 48 h; Potency, µM (top dose mostly 46.2 µM), without a hit: top-dose activity change, negative = growth inhibition, hits mostly inhibitors; hit rate 12% among 420,000; AID 686979, 2013; further: potency means the concentration at half of the fitted maximal effect; on the % scale 0 is the no-effect control and ±100 the full control effect; nearly all actives have a fitted effect of over 55% in size
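Chicken DT40 Tdp1-/- cells stably complemented with human TDP1 were seeded at 400 cells/well in medium containing 20 nM camptothecin, exposed to pin-transferred compounds, and grown at 37 °C for at least 48 hr. Viability was read as ATP luminescence.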
TGFb inhibitor: qHTS for Inhibitors of TGF-b; HepG2 CAGA-GFP TGF-b/SMAD3 reporter, GFP fluorescence, 18 h; TGF-beta stimulated, 500 pg/mL final; Potency, µM (titrated, usually from 46.1 µM), for inactives: at the top dose activity, negative = inhibition, usual class: inhibitors; hit rate 1.2% among 410,000; AID 588855, 2011; further: potency means the concentration at half of the fitted maximal effect; on the % scale 0 is the no-effect control and ±100 the full control effect; nearly all actives have a fitted effect of over 65% in size
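HEPG2 CAGA-GFP cells (1000/well, DMEM with 1% FBS) were pre-incubated 2 h at 37 degrees C, given compound by pin tool, then stimulated with TGF-beta at 500 pg/mL final for 18 h before per-cell GFP fluorescence imaging.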
TDP1 inh: qHTS Assay for Inhibitors of Tyrosyl-DNA Phosphodiesterase (TDP1); Tyrosyl-DNA phosphodiesterase 1 (Homo sapiens), Q9NUW8; recombinant TDP1, AlphaScreen DNA substrate cleavage; Potency, µM (highest dose often 130 µM), for the others: top-dose activity change, negative = inhibition, hits mostly inhibitors; hit rate 0.28% among 350,000; further: potency means the concentration at half of the fitted maximal effect; on the % scale 0 is the no-effect control and ±100 the full control effect; nearly all actives have a fitted effect of over 40% in size
Target sequence (Q9NUW8 whole entry, looked up): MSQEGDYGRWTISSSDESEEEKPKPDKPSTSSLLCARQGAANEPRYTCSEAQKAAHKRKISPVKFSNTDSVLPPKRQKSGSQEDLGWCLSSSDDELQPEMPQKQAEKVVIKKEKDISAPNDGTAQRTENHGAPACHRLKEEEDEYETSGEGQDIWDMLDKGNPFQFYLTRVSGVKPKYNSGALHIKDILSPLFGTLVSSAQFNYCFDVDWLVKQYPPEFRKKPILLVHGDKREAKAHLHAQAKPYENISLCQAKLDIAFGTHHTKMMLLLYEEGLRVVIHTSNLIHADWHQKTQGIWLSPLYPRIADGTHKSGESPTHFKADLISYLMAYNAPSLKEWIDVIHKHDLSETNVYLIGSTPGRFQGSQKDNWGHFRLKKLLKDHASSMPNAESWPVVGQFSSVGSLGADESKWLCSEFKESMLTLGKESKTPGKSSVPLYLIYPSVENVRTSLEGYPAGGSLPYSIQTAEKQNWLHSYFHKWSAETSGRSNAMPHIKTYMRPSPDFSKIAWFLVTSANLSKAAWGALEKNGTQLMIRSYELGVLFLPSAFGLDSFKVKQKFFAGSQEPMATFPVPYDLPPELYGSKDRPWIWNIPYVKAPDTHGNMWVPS
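Tdp1 1 nM final; 15 min RT w/ cpd; substrate 15 nM, 5 min; beads 10 ug/ml, 10 min; AlphaScreen read. Neg ctrl: no enzyme.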
TDP1 cell noCPT: qHTS for Inhibitors of human tyrosyl-DNA phosphodiesterase 1 (TDP1): qHTS in cells in absence of CPT. DT40 Tdp1-/- hTDP1 cells, no CPT, ATP luminescence, 48 h. Potency, µM (top dose mostly 46.2 µM), for the others: at the top dose activity change, negative = growth inhibition, most hits filed as inhibitors. hit rate 15% among 420,000; further: potency means the concentration at half of the fitted maximal effect; on the % scale 0 is the no-effect control and ±100 the full control effect; nearly all actives have a fitted effect of over 55% in size
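Growth kinetics read by CellTiter-Glo luminescence after ≥48 hr at 37 °C. Cells: DT40 Tdp1-/- stably carrying human TDP1, 400 per well, compound exposure in the absence of CPT (DMSO vehicle).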
HepG2 viability: qHTS for Inhibitors of TGF-b: Cytotox Counterscreen; HepG2 CAGA-GFP viability, ATP luminescence, 18 h; Potency, µM (top dose mostly 46.1 µM), for inactives: at the highest dose activity change, negative = cytotoxicity, actives largely listed as cytotoxic; hit rate 0.76% among 410,000; AID 588856, 2011; further: potency means the concentration at half of the fitted maximal effect
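CellTiter-Glo luminescence gave cytotoxicity after 18 hours at 37 degrees C. The cells were HepG2 CAGA-GFP in 1% FBS DMEM, stimulated with 500 pg/mL TGF-beta after compound addition. %Activity was normalised to no-cell wells (complete cell-killing) and DMSO (no toxicity), and curves were fitted and classified.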
IL-1B inflam inh: qHTS for Inhibitors of Inflammasome Signaling: IL-1-beta AlphaLISA Primary Screen. THP-1 LPS/ATP IL-1B secretion, AlphaLISA, 16 h; stronger effect = lower value. AID 743279, 2014. activity change, % at 57.5 µM. hit rate 4.7% among 360,000; in the data active means activity change below about -50%; inconclusive means mostly about -30% to -49%; further: on the % scale 0 is the no-effect control and ±100 the full control effect
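Secreted IL-1B measured by AlphaLISA bead assay after 16 h compound exposure of THP-1 cells; compounds (final up to 57.5 uM) added 1 h before LPS (250 ng/mL) and ATP (1.25 mM) stimulation; lower signal means less secretion.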
* = called active by the depositor; ? = inconclusive; . = not tested or not shown. Sampled rows, rich in hits. Any-hit rate of the full collection: about 19%. Unless noted, the call rests on the fitted dose curve; in most records, active means well fitted curve in the direction sought with a large enough effect; inconclusive means small, poorly fitted or top-dose-only effect, or another doubt; inactive means no such curve, though single readings can be large; an effect the other way counts as inactive or inconclusive.

SMILES | DT40 TDP1 CPT | TGFb inhibitor | TDP1 inh | TDP1 cell noCPT | HepG2 viability | IL-1B inflam inh
O=c1oc(-c2ccccc2)c(-c2ccccc2)c2ccccc12 | ? | -0.3% | . | ? | -6.4% | -3.9
CCC(C(=O)NCCC1=CCCCC1)n1nc(C)c2c(C)n(-c3ccccc3)nc2c1=O (stereo unspecified) | ? | ? | 4.5% | 25.9µM* | -2.7% | -0.1
NC(=O)c1c(C(F)(F)F)cc(-c2ccccc2)nc1NCCO | -24.1% | ? | 5.5% | -15.0% | 10.7% | 5.2
O=C(NCc1ccncc1)c1cc(-c2ccc(Cl)cc2)oc1C(F)(F)F | ? | ? | 1.3% | 18.4µM* | -65.9% | ?
O=C(C[n+]1cccc2ccccc21)c1ccc(F)cc1 | -8.9% | ? | . | -24.1% | 2.5% | .
Cc1cccc(-c2noc(CN(C(=O)c3ccc(Br)o3)C(C)C)n2)c1 | ? | 2.3% | -5.5% | -8.7% | 4.0% | -5.3
Cc1cc(C)c(NC(=O)Nc2ccc3snnc3c2)c(C)c1 | ? | -0.6% | 2.5% | 18.4µM* | -21.1% | .
C=CCn1cc(C(=O)NCc2ccco2)c(=O)c2cc(S(=O)(=O)N3CCCCCC3)ccc21 | 20.6µM* | ? | 9.4% | ? | -46.3% | ?
Cc1ccc(S(=O)(=O)c2nc(-c3ccco3)oc2SCC(=O)c2ccc(Cl)cc2)cc1 | ? | 2.4% | 0.0% | ? | -14.8% | .
Cc1cnc(NC(=O)Cc2ccc(S(=O)(=O)N3CCOCC3)s2)s1 | 2.6% | -26.2% | 0.7% | ? | -6.4% | 11.6
COc1cccc(/C=C2\SC(=S)N(CCC(=O)Nc3ccc(O)cc3)C2=O)c1 | -24.3% | -0.1% | . | ? | -14.2% | -14.8
COc1ccc(-c2nc3ccccc3c(=O)[nH]2)cc1 | -20.9% | 0.7% | 2.8% | -20.1% | -2.9% | 17.6
Cc1ccc(-c2nnc3n2N=C(c2ccc(Br)cc2)CS3)cc1 | 23.1µM* | -4.1% | 6.1% | ? | -16.9% | -19.6
CC(C)(C)c1cc(CNC2CS(=O)(=O)C[C@@H]2O)cc(C(C)(C)C)c1O (stereo partly specified) | 14.6µM* | -14.0% | 3.9% | 16.4µM* | -25.5% | -1.6
CC(C)(C)c1cc(C(=O)C[n+]2ccc(C(=O)NCCCO)cc2)cc(C(C)(C)C)c1O | 6.5% | -3.0% | -1.4% | 12.5% | 1.9% | 15.1
COC(=O)c1cccc(NC(=O)NC(=O)c2ccccc2Cl)c1 | -4.7% | -11.0% | -2.5% | -12.9% | -2.8% | -14.2
CO[C@@H]1CN(C)C(=O)c2ccc(NC(C)=O)cc2OC[C@@H](C)N(C(=O)NC2CCCCC2)C[C@H]1C | -4.8% | . | . | 5.8% | . | 29.2
CCCCCOc1ccc(C(=O)N(Cc2ccccc2)C2CCS(=O)(=O)C2)cc1 (stereo unspecified) | ? | ? | 4.7% | 20.6µM* | -42.9% | .
C/C(=N\Nc1ccc([N+](=O)[O-])cc1)c1ccc(C#N)cc1 | 6.2% | -8.1% | 2.7% | -10.8% | -19.0% | -0.9
Cc1cccc(CC(=O)Nc2c(C(=O)Nc3cccc(F)c3)oc3ccccc23)c1 | ? | -20.0% | -3.8% | ? | -36.9% | .
Cc1ccccc1-c1nc(CS(=O)(=O)CC(=O)NCc2cccc(Cl)c2)c(C)o1 | 16.4µM* | ? | -2.3% | ? | -50.0% | .

Screening data from PubChem.
